Compounds without any hit were thinned out: in the full panel of roughly 83,000, 20% have a hit.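 Results are percent growth after 48 hours of single-concentration exposure. 100 means growth as in untreated cells, lower positive values show inhibition; negative values down to -100 show cell death.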 Active and inactive are the calls of the source. How the source made its calls: active means growth percent below 10; inactive means the rest.
These compounds were tested on 786-0 renal (assay: NCI-60 one-dose screen, 48 h (100 = growth as untreated, 0 = no growth, -100 = all killed)). Conditions: 10 µM unless noted.

SMILES	growth
O=C1CCCCN1c1ccc(C2=NCCCN2)cc1	95% (inactive)
O=C(Oc1ccc2c(c1)sc1nc(-c3ccccc3)[nH]c(=O)c12)C(F)(F)F	51% (inactive)
CCNC(=O)N1CCc2c(Br)c3c(c(OC)c2C1Cc1ccc(OC)cc1)OCO3 (centres undefined)	31.2% (inactive)
Cc1ccccc1N1CCN(C(=S)c2ccccc2)CC1	103% (inactive)
CS(=O)(=O)Nc1cc(-c2ccc3ncnc(Nc4ccc(F)c(Cl)c4)c3c2)ccc1Cl	50.3% (inactive)
Fc1cc2[nH]ncc2c2c3c(c(-c4cn[nH]c4C(F)(F)F)nc12)CCCC3	1.39% (active)
COc1ccc(CNc2ccc3nc(NC(=O)CN4CCCCCC4)sc3c2)cc1	104% (inactive)
COc1c2c(cc3c1C(=O)N[C@@H]1[C@@H](O)[C@@H](O)[C@H](O)C[C@@H]31)OCCO2	97.4% (inactive)
CCN1C(=O)N(c2ccccc2)C2NC(=S)N(/N=C/C=C/c3ccccc3OC)C21 (centres undefined)	26% (inactive)
CSc1nc2ccc(C)cc2cc1/C=C1/C=C(c2ccccc2)NC1=O	2.66% (active)
CC1=Nc2cnc(Nc3ccc(N4CCCCC4)cc3)nc2Nc2ccccc21	51.8% (inactive)
Nc1c(C(=O)Nc2cccc3ncccc23)sc2nc3c(cc12)CN(Cc1ccccc1)CC3	88.1% (inactive)
COCCn1cc(-c2nc(-c3cn(CCOC)c4ncccc34)cs2)c2cc(F)ccc21	76.6% (inactive)
COC(=O)[C@]1(C)CCC[C@]2(C)[C@H]3C[C@@H]4[C@H]5[C@@H]6CC/C(=N\OCC/C(N)=N/O)[C@H]5[C@@]3(CC[C@H]21)CC4(C(C)C)O6	86.2% (inactive)
